In PubChem BioAssay one finds z-score and composite z-score data, which are given here for nine compounds.

The structures appear in SMILES notation. Calls of active or inactive are those of the source. Unless noted, the rule behind the calls is not given here.

Test [1] in a line: HepG2 liver cancer cell viability effects, profiling panel, resazurin fluorescence, 24 h, PK04 Diversity Set (AID 1172). To be noted: higher = more signal. In general terms: Resazurin is reduced to fluorescent resorufin, in cell work by metabolically active cells.
A short description of test [2]: basal S. cerevisiae growth modulation, no modifier, primary screen, OD600, strain BY4716, 24 h, basal condition (AID 1173). The conditions noted are these: OD600, 24 h, higher = more signal, called active from +8 up or from −8 down.
Test [3] is described as follows: MM1S myeloma cell viability, profiling panel, resazurin fluorescence, basal, 24 h, PK04 Diversity Set (AID 1174).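 Note: MM1S multiple myeloma cell line.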 To be noted: higher = more signal, called active from +8 up or from −8 down.
Test [4] addresses Dihydroorotate dehydrogenase (quinone), mitochondrial (Plasmodium falciparum (isolate 3D7)) (UniProt Q08210). The test can be described thus: PfDHODH enzyme inhibitors, primary screen, biochemical, C-terminal His tag, absorbance 600 nm (AID 1175).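 Note: recombinant parasite enzyme with a five histidine tag at its C terminus.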 To be noted: DCIP absorbance 600 nm, higher = more signal, called active from +8 up or from −8 down.
A short description of test [5]: P. aeruginosa biofilm formation inhibitors, primary screen, strain PAO1, LB-PBS medium, absorbance 600 nm (AID 1176). The conditions noted are these: P. aeruginosa PAO1 growth/biofilm, A600, 12 h; higher = more signal.
Test [6] can be described thus: S. cerevisiae RM11-1a growth modifiers, primary screen, strain RM11-1a, OD600, basal, 24 h (AID 1177).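 Note: cultures grown under basal conditions with no added stressor.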 To be noted: OD600, 24 h, higher = more signal, called active from +8 up or from −8 down.
Test [7] in a line: E. coli acrAB mutant growth effects, primary screen, E. coli filamentation inducers, strain DRC39, OD650, 24 h (AID 1178).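 Note: growth measured as culture turbidity by optical density at 650 nm.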 The conditions noted are these: higher = more signal, called active from +8 up or from −8 down.
The nature of test [8]: E. coli acrAB mutant growth effects, primary screen, E. coli filamentation inducers, strain DRC39, OD650, 48 h (AID 1179).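 Note: screen aims at cell division blockers that make cells filament.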 The conditions noted are these: E. coli DRC39 delta-acrAB growth, higher = more signal, called active from +8 up or from −8 down.
A short description of test [9]: RPMI8226 myeloma cell viability, profiling panel, resazurin fluorescence, basal, 24 h, PK04 Diversity Set (AID 1180).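 Note: RPMI8826 multiple myeloma cell line at 5000 cells per well.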 To be noted: higher = more signal.
The target in test [10] is E3 ubiquitin-protein ligase XIAP (Homo sapiens) (UniProt P98170). Put plainly: XIAP binders, primary screen, biophysical, small-molecule microarray, fluorescence 635 nm (AID 1181).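 Note: score merges 667 nm emission and signal to noise over triplicate slides.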 The conditions noted are these: small-molecule microarray binding, higher = more signal.
Sequence of E3 ubiquitin-protein ligase XIAP (Homo sapiens) (P98170 whole entry, looked up): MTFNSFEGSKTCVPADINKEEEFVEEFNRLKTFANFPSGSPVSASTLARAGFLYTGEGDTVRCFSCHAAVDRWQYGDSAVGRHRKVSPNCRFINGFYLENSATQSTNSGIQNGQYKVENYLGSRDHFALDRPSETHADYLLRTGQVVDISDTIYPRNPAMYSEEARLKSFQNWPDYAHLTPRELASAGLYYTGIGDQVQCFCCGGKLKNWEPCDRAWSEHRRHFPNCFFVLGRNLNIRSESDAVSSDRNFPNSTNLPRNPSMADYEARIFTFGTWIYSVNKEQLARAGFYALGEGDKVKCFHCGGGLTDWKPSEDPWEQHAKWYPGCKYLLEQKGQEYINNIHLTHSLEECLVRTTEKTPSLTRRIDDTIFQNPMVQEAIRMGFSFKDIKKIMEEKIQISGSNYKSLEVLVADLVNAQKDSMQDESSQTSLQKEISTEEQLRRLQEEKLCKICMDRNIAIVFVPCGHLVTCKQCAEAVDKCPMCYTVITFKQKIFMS
Test [11] concerns XIP peptide (Xip251-270) binding. The test can be described thus: small-molecule binders of XIP peptide, primary screen, biochemical, small-molecule microarray, fluorescence 635/667 nm, 0.1 µg/mL protein (AID 1182). To be noted: fluorescent protein binding, 635 nm, higher = more signal, called active from +8 up or from −8 down.
In test [12] the test system is XIP peptide (Xip251-270). The test can be described thus: small-molecule binders of XIP peptide, primary screen, biochemical, small-molecule microarray, fluorescence 635/667 nm, 0.5 µg/mL protein (AID 1183). To be noted: small-molecule microarray binding, fluorescence 635 nm; higher = more signal.
Test [13] in a line: Plasmodium falciparum growth inhibition, primary screen, strain 3D7, DAPI fluorescence, 100 nL (AID 1184).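 Note: parasites grown inside human red blood cells in medium with human serum.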 The conditions noted are these: P. falciparum 3D7 growth, 3 d, higher = more signal.
Test [14] has as its target Homeobox protein Hox-A13 (Mus musculus) (UniProt Q62424). The test can be described thus: inhibitors of HoxA13-DNA binding, primary screen, biochemical, fluorescence polarization, labeled oligonucleotide (AID 1185). The conditions noted are these: 15 min, higher = more signal, called active from +8 up or from −8 down.
Test [15] is described as follows: inhibitors of hydroxyurea-induced Chk1 phosphorylation, primary screen, imaging, HeLa, phospho-Chk1 antibody, percent positive cells (AID 1186). To be noted: hydroxyurea-induced phospho-Chk1 immunofluorescence imaging, higher = more signal.
Test [16] in a line: inhibitors of hydroxyurea-induced Chk1 phosphorylation, primary screen, imaging, HeLa, phospho-Chk1 nuclear intensity (AID 1187). To be noted: hydroxyurea-induced phospho-Chk1 immunofluorescence imaging, higher = more signal.

Sequence of Homeobox protein Hox-A13 (Mus musculus) (Q62424 whole entry, looked up): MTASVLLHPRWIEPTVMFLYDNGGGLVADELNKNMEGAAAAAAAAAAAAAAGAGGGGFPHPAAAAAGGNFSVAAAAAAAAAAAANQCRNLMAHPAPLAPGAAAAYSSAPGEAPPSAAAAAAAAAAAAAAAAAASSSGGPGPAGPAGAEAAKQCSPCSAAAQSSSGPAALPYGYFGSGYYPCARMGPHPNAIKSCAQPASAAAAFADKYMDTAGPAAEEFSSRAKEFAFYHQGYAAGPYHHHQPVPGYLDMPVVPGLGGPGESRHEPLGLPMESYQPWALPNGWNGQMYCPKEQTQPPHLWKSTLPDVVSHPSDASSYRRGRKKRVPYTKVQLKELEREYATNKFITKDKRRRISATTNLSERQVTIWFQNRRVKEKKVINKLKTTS
Sequence of Dihydroorotate dehydrogenase (quinone), mitochondrial (Plasmodium falciparum (isolate 3D7)) (Q08210 whole entry, looked up): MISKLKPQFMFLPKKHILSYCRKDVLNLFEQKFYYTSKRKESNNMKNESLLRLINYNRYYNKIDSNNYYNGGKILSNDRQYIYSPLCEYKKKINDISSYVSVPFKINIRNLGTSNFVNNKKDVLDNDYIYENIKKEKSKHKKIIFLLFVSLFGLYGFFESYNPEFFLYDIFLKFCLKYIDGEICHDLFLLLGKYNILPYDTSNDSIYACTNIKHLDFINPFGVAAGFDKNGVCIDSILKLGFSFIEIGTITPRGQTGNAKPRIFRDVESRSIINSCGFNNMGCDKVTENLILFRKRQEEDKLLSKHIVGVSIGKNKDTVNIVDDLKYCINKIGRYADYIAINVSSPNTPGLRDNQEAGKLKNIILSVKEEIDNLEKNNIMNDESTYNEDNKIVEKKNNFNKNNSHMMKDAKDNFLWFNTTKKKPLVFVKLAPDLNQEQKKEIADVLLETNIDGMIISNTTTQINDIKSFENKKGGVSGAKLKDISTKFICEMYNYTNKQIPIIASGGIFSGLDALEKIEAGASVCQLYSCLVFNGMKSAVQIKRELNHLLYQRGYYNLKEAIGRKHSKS

With `COc1ccc([Si](C)(C)[C@H]2[C@H](CC(=O)N(CCO)Cc3ccccc3)O[C@@]3(C(=O)N(C)c4ccccc43)[C@@H]2C)cc1`, the z-score in [1] was 0.514; in test [2], -1.42 (inactive); in test [3], -0.0262 (inactive); in test [5], 0.72 (inactive); in test [6] it was 0.11 (inactive); in test [7] it was 0.681 (inactive). The z-score is 0.455 (inactive) in [8]; 0.216 in [9]; -0.134 in test [13]; -6.95 (inactive) in test [14]; -0.217 (inactive) in test [15]; -0.251 (inactive) in [16]. In addition, the composite z-score in [4] was -0.0113 (inactive); in [10] it was 0.001; in test [11], 0.0642 (inactive); in test [12], 0.369.

`CCOC(=O)C1=CC[C@@H](c2ccccc2)N(S(=O)(=O)c2ccc(C)cc2)[C@H]1C`: the z-score was 0.302 in test [1]; 1.11 (inactive) in test [2]; -0.209 (inactive) in test [3]; -0.0601 (inactive) in test [5]; 1.43 (inactive) in test [6]; -0.472 (inactive) in test [7]. Besides, the z-score in test [8] is -0.4 (inactive); in test [9], -0.875; in test [13], -1.5; in test [14] it was -2.38 (inactive); in test [15], -0.325 (inactive); in test [16], -0.586 (inactive). In addition, the composite z-score in test [4] was -1.18 (inactive); in test [10], 0.0512; in test [11] it was 0.214 (inactive); in test [12], 0.862.

Consider `CN1C(=O)C2C=CC(C(O)c3ccc(N(C)C)cc3)N(Nc3ccc([N+](=O)[O-])cc3[N+](=O)[O-])C2C1=O` (centres undefined), for which the z-score in test [1] is 0.183; in [2], 0.111 (inactive); in [3], -0.355 (inactive); in test [5] it was 0.558 (inactive); in test [6], -0.29 (inactive); in test [7], -0.243 (inactive). The z-score was -0.411 (inactive) in test [8]; 0.236 in [9]; 0.985 in [13]; -3.89 (inactive) in test [14]; 0.347 (inactive) in test [15]; -0.169 (inactive) in test [16]. For the same compound, the composite z-score is -0.548 (inactive) in [4], -0.0023 in [10], 0.695 (inactive) in test [11] and 0.301 in test [12].

Take `CC(C)[Si](OCC[C@H]1O[C@]2(C(=O)N(Cc3ccccc3)c3ccccc32)[C@@H](C)[C@@H]1[Si](C)(C)O)(C(C)C)C(C)C`: the z-score in [1] is -0.563; in test [2], -0.113 (inactive); in test [3], 0.115 (inactive); in test [5], -0.66 (inactive); in test [6], 1.11 (inactive); in test [7], -0.297 (inactive). Further, the z-score in test [8] is -0.837 (inactive); in [9], 0.261; in [13], -1.94; in [14], -0.292 (inactive); in [15], -0.558 (inactive); in [16], -0.322 (inactive). In addition, the composite z-score in [4] is 0.766 (inactive); in test [10] it was -0.142; in test [11] it was -0.177 (inactive); in test [12], 0.457.

For the compound `C#CCNC(/C=C/c1ccccc1)CO` (centres undefined), the z-score in test [1] was -0.316; in test [2], 0.668 (inactive); in test [3] it was -0.498 (inactive); in test [5], 0.449 (inactive); in test [6], 1.62 (inactive); in test [7] it was 0.238 (inactive). Besides, the z-score in test [8] is 0.188 (inactive); in test [9], -0.153; in [13], -0.414; in test [14], -1.21 (inactive); in [15] it was 0.0357 (inactive); in test [16] it was 0.237 (inactive). The composite z-score in test [4] is 0.657 (inactive); in test [10] it was 0.0338; in test [11], -0.447 (inactive); in test [12], 0.0391.

For the compound `COc1ccc([C@H]2C[C@H]3C(Br)=C[C@]2(OC)C(=O)[C@]32CO2)cc1`, the z-score in test [1] is 0.531; in test [2], -3.26 (inactive); in [3] it was -0.677 (inactive); in test [5], 0.662 (inactive); in test [6] it was -0.173 (inactive); in test [7] it was 0.238 (inactive). Also, the z-score in test [8] is 0.205 (inactive); in test [9] it was -0.139; in [13], 0.755; in test [14], -1.48 (inactive); in [15], -0.445 (inactive); in test [16], -0.0049 (inactive). Besides, the composite z-score in test [4] was -0.314 (inactive); in test [10], -0.0599; in [11], 0.288 (inactive); in [12] it was 0.261.

Consider `CCCC=C(CCC)[C@@H](NC(=O)c1ccccc1)c1ccccc1`, for which the z-score in [1] was -0.232; in test [2], 0.752 (inactive); in test [3] it was -1.01 (inactive); in test [5], 1.27 (inactive); in [6] it was 0.0321 (inactive); in [7], 0.164 (inactive). Further, the z-score is 0.475 (inactive) in [8]; 0.0944 in test [9]; -0.639 in test [13]; -0.832 (inactive) in test [14]; -0.442 (inactive) in test [15]; -0.784 (inactive) in test [16]. Also, the composite z-score in test [4] was -0.421 (inactive); in [10], 0.086; in test [11], -1.3 (inactive); in test [12], -0.905.

`CC(C)C[C@@H]1NC(=O)[C@H]2C[C@@H](C(=O)NCCCCCC[N+](C)(C)C)[C@@H](c3ccc(O)cc3)N2C1=O`: the z-score was 1.27 in test [1]; -0.213 (inactive) in test [2]; 0.771 (inactive) in [3]; -1.04 (inactive) in test [5]; 0.817 (inactive) in [6]; 0.385 (inactive) in [7]. Moreover, the z-score in [8] was 0.19 (inactive); in test [9], 0.985; in test [13], 1.17; in test [14], -3.14 (inactive); in test [15], 0.554 (inactive); in test [16], 0.61 (inactive). For the same compound, the composite z-score is -1.51 (inactive) in test [4], -0.176 in test [10], 0.28 (inactive) in [11] and 0.608 in [12].

As for `O=C(NCC(F)(F)F)[C@@H]1c2ccccc2C(=O)N(Cc2ccccc2Cl)[C@H]1c1ccc(CO)cc1`, the z-score was 0.519 in [1]; -0.331 (inactive) in test [2]; 0.403 (inactive) in test [3]; 0.277 (inactive) in test [5]; -0.562 (inactive) in test [6]; 0.113 (inactive) in [7]. In addition, the z-score in [8] was 0.183 (inactive); in test [9] it was 0.641; in test [13], -0.472; in test [14] it was -2.37 (inactive); in test [15], 0.178 (inactive); in [16], 0.449 (inactive). The composite z-score was -0.731 (inactive) in test [4], 0.282 in test [10], 0.0987 (inactive) in test [11] and 0.0561 in test [12].
